# Measured values taken from PubChem BioAssay (NCATS).
# Where “and” joins values, the source holds several entries; their conditions need not be identical. Equal entries are not always repeated. Results filed as inconclusive are left out. Where a call stands in place of a potency, no number is given. Some structures have more than one record in an assay (separate samples or runs), and their calls can disagree. Calls of active or inactive are those of the source. Unless noted, calls follow the shape of the dose curve; as a rule, active = well fitted curve in the direction sought with a large enough effect; inconclusive = small, poorly fitted or top-dose-only effect, or another doubt; inactive = no such curve, though single readings can be large; an effect the other way counts as inactive or inconclusive.
# Tests used:
# [1] = target: Voltage-gated inwardly rectifying potassium channel KCNH2 (Homo sapiens) (UniProt Q12809); assay: qHTS Assay for Small Molecule Inhibitors of the Human hERG Channel Activity (AID 588834);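 also: lower thallium flux fluorescence means stronger hERG block; nearly all actives have a fitted effect of over 50% in size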; also: potency is read from the fitted curve at half-maximal effect
# Sequence of Voltage-gated inwardly rectifying potassium channel KCNH2 (Homo sapiens) (Q12809 whole entry, looked up): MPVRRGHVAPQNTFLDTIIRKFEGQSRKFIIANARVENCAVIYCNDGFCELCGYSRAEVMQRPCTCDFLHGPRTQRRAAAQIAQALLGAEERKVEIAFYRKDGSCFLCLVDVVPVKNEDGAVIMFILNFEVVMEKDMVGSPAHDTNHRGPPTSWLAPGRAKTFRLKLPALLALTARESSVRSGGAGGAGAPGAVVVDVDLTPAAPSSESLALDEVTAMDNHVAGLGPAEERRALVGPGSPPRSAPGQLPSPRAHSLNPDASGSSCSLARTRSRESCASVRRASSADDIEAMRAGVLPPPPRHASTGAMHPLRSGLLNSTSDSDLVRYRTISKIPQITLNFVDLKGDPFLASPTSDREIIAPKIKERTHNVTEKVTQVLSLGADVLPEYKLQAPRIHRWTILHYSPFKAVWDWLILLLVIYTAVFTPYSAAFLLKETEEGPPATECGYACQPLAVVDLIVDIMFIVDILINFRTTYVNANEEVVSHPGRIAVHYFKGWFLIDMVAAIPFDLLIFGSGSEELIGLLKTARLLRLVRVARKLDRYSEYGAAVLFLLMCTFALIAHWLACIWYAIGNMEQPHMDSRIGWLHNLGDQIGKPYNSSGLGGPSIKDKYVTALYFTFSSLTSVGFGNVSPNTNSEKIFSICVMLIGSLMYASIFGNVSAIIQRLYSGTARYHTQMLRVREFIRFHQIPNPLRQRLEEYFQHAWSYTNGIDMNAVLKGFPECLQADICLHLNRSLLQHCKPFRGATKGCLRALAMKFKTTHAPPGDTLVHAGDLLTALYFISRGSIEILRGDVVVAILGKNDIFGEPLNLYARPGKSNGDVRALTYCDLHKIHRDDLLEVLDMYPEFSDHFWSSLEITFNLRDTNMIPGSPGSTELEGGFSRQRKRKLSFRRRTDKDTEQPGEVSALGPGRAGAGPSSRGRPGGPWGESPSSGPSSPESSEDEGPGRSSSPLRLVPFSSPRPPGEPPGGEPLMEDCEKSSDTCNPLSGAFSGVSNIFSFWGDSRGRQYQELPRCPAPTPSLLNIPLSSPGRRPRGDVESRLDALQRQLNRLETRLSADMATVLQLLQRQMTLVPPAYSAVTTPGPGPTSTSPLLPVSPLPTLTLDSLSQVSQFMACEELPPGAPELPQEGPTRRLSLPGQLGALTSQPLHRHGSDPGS
# How it was run: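 Kinetic FDSS fluorescence; U2OS + hERG BacMam (~100 virus particles/cell); FluxOR Tl+ flux; ~10 min cpd; AC50 (Hill).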
# [2] = target: Luciferin 4-monooxygenase (Photinus pyralis) (UniProt P08659); assay: Biochemical firefly luciferase enzyme assay for NPC (AID 624030);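 also: purified P. pyralis luciferase at 10 nM with luciferin and ATP substrate; series mostly up to about 59 µM; nearly all actives have a fitted effect of over 70% in size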
# Sequence of Luciferin 4-monooxygenase (Photinus pyralis) (P08659 whole entry, looked up): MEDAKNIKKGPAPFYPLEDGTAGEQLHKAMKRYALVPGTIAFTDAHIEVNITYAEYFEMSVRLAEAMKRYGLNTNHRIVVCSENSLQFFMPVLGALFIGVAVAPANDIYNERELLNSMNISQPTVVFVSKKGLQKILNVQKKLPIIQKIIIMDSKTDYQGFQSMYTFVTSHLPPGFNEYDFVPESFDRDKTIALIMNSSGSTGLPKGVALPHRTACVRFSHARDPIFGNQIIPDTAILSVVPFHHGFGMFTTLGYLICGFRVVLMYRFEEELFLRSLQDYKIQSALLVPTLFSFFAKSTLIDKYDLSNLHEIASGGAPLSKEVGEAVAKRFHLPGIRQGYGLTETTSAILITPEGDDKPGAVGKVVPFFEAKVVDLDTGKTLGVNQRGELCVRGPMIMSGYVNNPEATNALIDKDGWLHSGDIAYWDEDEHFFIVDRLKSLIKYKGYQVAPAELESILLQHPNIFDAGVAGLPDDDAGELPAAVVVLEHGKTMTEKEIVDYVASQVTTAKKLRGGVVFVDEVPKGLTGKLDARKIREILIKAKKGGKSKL
# How it was run: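 Counter-screen for direct inhibition of the luciferase enzyme by approved-drug library compounds, run at 10 nM enzyme in 50 mM Tris acetate (final). Luminescence was read within 5 min of enzyme-buffer addition and normalized to PTC124 versus DMSO (0%).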
# [3] = S16 Schwann cell viability assay (CellTiter-Glo assay) (AID 624031); also: nearly all actives have a fitted effect of over 70% in size; also: potency is read from the fitted curve at half-maximal effect
# How it was run: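 Following overnight culture in 10% FBS DMEM, parental S16 rat Schwann cells are dosed for 24 h at 37 °C. Viability is read as CellTiter-Glo luminescence and expressed as % activity relative to DMSO (0%) and no-cell wells.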
# [4] = S16 Schwann cell PMP22 intronic element firefly luciferase assay (AID 624032); also: nearly all actives have a fitted effect of over 30% in size; also: potency is read from the fitted curve at half-maximal effect
# How it was run: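 Rat S16 Schwann cells stably carrying a PMP22 intronic element-driven Fluc reporter were seeded overnight, then exposed to compounds for 24 h at 37 °C. Luminescence was normalized to PTC124 (positive control) and DMSO (0% activity).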
# [5] = target: Glutaminase kidney isoform, mitochondrial (Homo sapiens) (UniProt O94925); assay: qHTS for Inhibitors of Glutaminase (GLS): LOPAC Validation (AID 624146); also: nearly all actives have a fitted effect of over 60% in size; also: potency is read from the fitted curve at half-maximal effect
# Sequence of Glutaminase kidney isoform, mitochondrial (Homo sapiens) (O94925 whole entry, looked up, canonical isoform): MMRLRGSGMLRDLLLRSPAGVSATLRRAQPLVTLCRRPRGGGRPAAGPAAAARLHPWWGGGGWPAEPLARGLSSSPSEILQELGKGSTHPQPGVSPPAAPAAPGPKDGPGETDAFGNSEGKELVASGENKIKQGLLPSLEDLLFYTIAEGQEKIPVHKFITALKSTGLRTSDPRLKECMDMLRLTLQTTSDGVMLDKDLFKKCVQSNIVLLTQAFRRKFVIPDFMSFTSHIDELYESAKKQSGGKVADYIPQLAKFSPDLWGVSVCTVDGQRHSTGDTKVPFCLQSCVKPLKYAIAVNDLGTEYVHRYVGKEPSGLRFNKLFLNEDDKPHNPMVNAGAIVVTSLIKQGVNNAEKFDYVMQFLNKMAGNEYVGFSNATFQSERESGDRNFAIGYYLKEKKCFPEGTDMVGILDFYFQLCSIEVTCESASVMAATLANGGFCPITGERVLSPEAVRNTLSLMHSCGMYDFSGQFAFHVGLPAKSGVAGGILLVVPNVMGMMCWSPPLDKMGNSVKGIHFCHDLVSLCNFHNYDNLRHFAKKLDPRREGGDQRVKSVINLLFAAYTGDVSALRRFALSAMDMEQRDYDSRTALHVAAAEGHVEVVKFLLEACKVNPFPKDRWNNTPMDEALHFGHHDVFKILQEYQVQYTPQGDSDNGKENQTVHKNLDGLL
# How it was run: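 Human kidney-isoform GLS in 45 mM KH2PO4 pH 8.2, 0.02% Tween-20, with compound, started with 1mM L-Glutamine (added stock). Glutamate oxidase/HRP/Amplex red coupled fluorescence read at start and after 30 min at RT.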
# [6] = qHTS of Trypanosoma Brucei Inhibitors: LOPAC Validation (AID 624147)
# How it was run: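 Glycolytic pyruvate kinase of T. brucei was incubated with substrate, test compound and 130 uM ADP for 45 minutes at room temperature. Luminescent Kinase-Glo Plus signal was measured after 10 minutes.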
# [7] = target: Glucagon-like peptide 1 receptor (Homo sapiens) (UniProt P43220); assay: qHTS of GLP-1 Receptor Agonists: LOPAC Validation (AID 624148);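 also: higher luminescence signal means agonism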
# Sequence of Glucagon-like peptide 1 receptor (Homo sapiens) (P43220 whole entry, looked up): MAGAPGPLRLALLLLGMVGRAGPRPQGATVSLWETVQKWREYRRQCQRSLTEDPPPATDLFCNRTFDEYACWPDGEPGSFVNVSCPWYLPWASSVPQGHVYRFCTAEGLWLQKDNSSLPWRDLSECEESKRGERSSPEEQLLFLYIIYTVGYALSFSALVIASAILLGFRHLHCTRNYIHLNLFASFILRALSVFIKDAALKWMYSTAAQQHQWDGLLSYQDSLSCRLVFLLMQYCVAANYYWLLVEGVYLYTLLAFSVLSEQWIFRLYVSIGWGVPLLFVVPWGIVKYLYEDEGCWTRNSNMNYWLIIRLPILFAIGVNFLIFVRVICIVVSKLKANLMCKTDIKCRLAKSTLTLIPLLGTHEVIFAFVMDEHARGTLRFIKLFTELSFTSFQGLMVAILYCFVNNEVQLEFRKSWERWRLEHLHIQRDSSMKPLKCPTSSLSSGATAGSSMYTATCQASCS
# How it was run: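 HEK293 cells stably co-expressing a cAMP-responsive luciferase reporter and a hypersensitive GLP-1R were plated 12 h at 37 °C and exposed to compounds for 4-6 hr at 37 °C, 5% CO2. Luminescence was read 12 min after adding detection reagent.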
# [8] = qHTS of Nrf2 Activators: LOPAC Validation (AID 624149)
# How it was run: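 Luminescence read-out of ARE-luciferase activation: AREc32_Fluc cells treated with compounds for 24 hr at 37 deg C, then lysed with Steady-Glo for 30 min at room temperature before reading.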
# [9] = S16 Schwann cell PMP22 intronic element beta-lactamase assay (AID 624044; calls by dose curve; also: nearly all actives have a fitted effect of over 15% in size; also: potency is read from the fitted curve at half-maximal effect)
# How it was run: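 Rat S16 Schwann cells with beta-Lac driven by a PMP22 intronic element, compound-treated 24 h at 37 °C. LiveBLAzer FRET B/G read: 460 nm normalized to potassium clavulanate vs DMSO; 535 nm FRET as viability; concentration-effect curves classified.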
SMILES,Potency [1],Potency [2],Potency [3],Potency [4],Potency [5],outcome [6],outcome [7],outcome [8],Potency [9]
NC/C=C/C(=O)O,inactive,inactive,inactive,inactive,inactive,inactive,inactive,inactive,
C[N+](C)(C)CCOC(N)=O,inactive,inactive,inactive,inactive,inactive,inactive,inactive,inactive,
CC[N+](C)(C)c1cccc(O)c1,inactive,inactive,inactive,inactive,inactive,inactive,inactive,inactive,
COc1ccc(CCN(C)CCCC(C#N)(c2cc(OC)c(OC)c(OC)c2)C(C)C)cc1OC (stereo unspecified),11.2 µM (active) and 2 µM (active),inactive,inactive,inactive,inactive,inactive,inactive,inactive,
Cc1ccc(Cl)c(Nc2ccccc2C(=O)O)c1Cl,inactive,inactive,inactive,inactive,inactive,inactive,inactive,inactive,
NC(N)=N/N=C/c1c(Cl)cccc1Cl,1.41 µM (active),inactive,inactive,inactive,inactive,inactive,inactive,inactive,
CNC1(C)C2CCC(C2)C1(C)C (stereo unspecified),inactive,inactive,inactive,inactive,inactive,inactive,inactive,inactive,
Nc1nc(N)c2nc(-c3ccccc3)c(N)nc2n1,inactive,inactive,inactive,inactive,inactive,inactive,inactive,inactive,
O=C(O)CP(=O)(O)O,inactive,inactive,inactive,inactive,inactive,inactive,inactive,inactive,
CCn1cc(C(=O)O)c(=O)c2cc3c(cc21)OCO3,inactive,inactive,inactive,inactive,inactive,inactive,inactive,inactive,
NC(Cc1ccc(Cl)cc1)C(=O)O (stereo unspecified),inactive,inactive,inactive,inactive,inactive,inactive,inactive,inactive,
Brc1c(NC2=NCCN2)ccc2nccnc12,inactive,inactive,inactive,inactive,,inactive,inactive,inactive,
CN1CCN(CC(=O)N2c3ccccc3C(=O)Nc3cccnc32)CC1,inactive,inactive,inactive,inactive,inactive,inactive,inactive,inactive,
CCN1CCc2nc(N)oc2CC1,inactive,inactive,inactive,inactive,,inactive,inactive,inactive,
CN(C)C(=O)Oc1cccc([N+](C)(C)C)c1,inactive,inactive,inactive,inactive,inactive,inactive,inactive,inactive,
NC(=O)c1ncn([C@@H]2O[C@H](CO)[C@@H](O)[C@H]2O)c1O,inactive,inactive,inactive,inactive,inactive,inactive,inactive,inactive,
C[C@]12CCC(=O)C=C1CC[C@@H]1[C@@H]2CC[C@@]2(C)[C@H]1CC[C@]2(O)C(=O)CO,inactive,inactive,inactive,inactive,inactive,inactive,inactive,inactive,
CN(C)CCOC(=O)COc1ccc(Cl)cc1,inactive,inactive,inactive,inactive,inactive,inactive,inactive,inactive,
CCN(CC)CCCN(c1ccccc1)C1Cc2ccccc2C1,0.794 µM (active),inactive,14.4 µM (active),16.1 µM (active),inactive,inactive,inactive,inactive,
Cc1ccc(=O)n(-c2ccccc2)c1,inactive,inactive,inactive,inactive,inactive,inactive,inactive,inactive,
O=C(O)CN(CCOCCOCCN(CC(=O)O)CC(=O)O)CC(=O)O,inactive,inactive,inactive,inactive,inactive,inactive,inactive,inactive,
OCCN1CCN(CCCN2c3ccccc3C=Cc3ccccc32)CC1,12.6 µM (active),inactive,28.7 µM (active),36.1 µM (active),inactive,inactive,inactive,inactive,
CC(=O)Oc1cc(C(C)C)c(OCCN(C)C)cc1C,inactive,inactive,inactive,inactive,inactive,inactive,inactive,inactive,
CCN1CCC[C@H]1CNC(=O)c1c(O)c(Cl)cc(Cl)c1OC,inactive and 15.8 µM (active),inactive,inactive,inactive,inactive,inactive,inactive,inactive,
CN(C(=O)CCCOc1ccc2[nH]c(=O)ccc2c1)C1CCCCC1,inactive,inactive,inactive,,inactive,inactive,inactive,inactive,inactive
CN(C)C(=O)Oc1ccc[n+](C)c1,inactive,inactive,,inactive,inactive,inactive,inactive,inactive,
CCN(Cc1ccncc1)C(=O)C(CO)c1ccccc1 (stereo unspecified),inactive,inactive,inactive,,inactive,inactive,inactive,inactive,inactive
COCCc1ccc(OCC(O)CNC(C)C)cc1 (stereo unspecified),inactive,inactive,,,inactive,inactive,inactive,inactive,

SMILES,Potency [1],Potency [2],Potency [3],Potency [4],Potency [5],outcome [6],outcome [7],outcome [8],Potency [9]
CCCNC(C)C(=O)Nc1ccccc1C (stereo unspecified),inactive,,,,inactive,inactive,inactive,inactive,
Cc1nc2sccn2c(=O)c1CCN1CCC(=C(c2ccc(F)cc2)c2ccc(F)cc2)CC1,0.0708 µM (active),inactive,inactive,,inactive,inactive,inactive,inactive,inactive
COc1cc(C(=O)OCCCN2CCCN(CCCOC(=O)c3cc(OC)c(OC)c(OC)c3)CC2)cc(OC)c1OC,10 µM (active) and inactive,inactive,,,inactive,inactive,inactive,inactive,15.8 µM (active)
C[N+](C)(C)CCCCCCCCCC[N+](C)(C)C,inactive,,inactive,inactive,inactive,inactive,inactive,inactive,
CCCN(CCC)C(=O)C(CCC(=O)O)NC(=O)c1ccccc1 (stereo unspecified),inactive,,,,inactive,inactive,inactive,inactive,
CCOC(=O)C1=C(C)NC(C)=C(C(=O)OC)C1c1cccc([N+](=O)[O-])c1 (stereo unspecified),inactive,inactive,inactive,,inactive,inactive,inactive,inactive,inactive
Cc1nc2c([nH]1)c(=O)n(C)c(=O)n2Cc1ccco1,inactive,inactive,inactive,,inactive,inactive,,inactive,
C[C@H](CS)C(=O)N1CCC[C@H]1C(=O)O,inactive,inactive,,inactive,inactive,inactive,,inactive,
CC(=O)OC(C)C[N+](C)(C)C (stereo unspecified),inactive,,,,inactive,inactive,inactive,inactive,
Cc1scc2c1N(C(=O)CN1CCN(C)CC1)c1ccccc1NC2=O,inactive,inactive,inactive,,inactive,inactive,inactive,inactive,
O=C(O)CN(CCN(CC(=O)O)CC(=O)O)CCN(CC(=O)O)CC(=O)O,inactive,inactive,inactive,,inactive,inactive,inactive,inactive,
Nc1ncn([C@@H]2O[C@H](CO)[C@@H](O)[C@H]2O)c(=O)n1,inactive,inactive,inactive,,inactive,inactive,inactive,inactive,inactive
C#CCN(C)CCCOc1ccc(Cl)cc1Cl,12.6 µM (active),,,inactive,inactive,inactive,inactive,inactive,inactive
CNCCCN1c2ccccc2CCc2ccccc21,inactive,inactive,,,inactive,inactive,inactive,,
CC(C(=O)O)c1ccc(CC2CCCC2=O)cc1 (stereo unspecified),inactive,inactive,,inactive,inactive,inactive,inactive,inactive,inactive
CCC(=O)c1ccc2c(c1)N(CCCN(C)C)c1ccccc1S2,2.51 µM (active) and 4.47 µM (active),inactive,,,,inactive,inactive,inactive,
CN(C)CCCN1c2ccccc2Sc2ccccc21,3.98 µM (active) and 10 µM (active),inactive,,,,inactive,inactive,inactive,
CCCCNc1c(C(=O)OCC)c(C)nc2c1cnn2CC,inactive,inactive,,,inactive,inactive,inactive,inactive,inactive
CCCC(C(=O)OCCN(CC)CC)(c1ccccc1)c1ccccc1,11.2 µM (active) and 10 µM (active),inactive,,inactive,inactive,inactive,inactive,inactive,inactive
CC(C)COCC(CN(Cc1ccccc1)c1ccccc1)N1CCCC1 (stereo unspecified),inactive,inactive,,,2.24 µM (active),inactive,inactive,inactive,inactive
CC1=NS(=O)(=O)c2cc(Cl)ccc2N1,inactive,inactive,inactive,,inactive,inactive,inactive,inactive,
COC(=O)C1=C(C)NC(C)=C(C(=O)OC(C)(C)CN(C)CCC(c2ccccc2)c2ccccc2)C1c1cccc([N+](=O)[O-])c1 (stereo unspecified),0.891 µM (active),inactive,,22.8 µM (active),inactive,inactive,inactive,inactive,inactive
COc1ccc2c(c1OC)C(=O)O[C@@H]2[C@H]1c2c(cc3c(c2OC)OCO3)CCN1C,inactive,,,,inactive,inactive,inactive,inactive,
COC(=O)[C@@H](N)Cc1ccc(O)c(O)c1,inactive,inactive,,inactive,,inactive,inactive,inactive,inactive
